Experimental data published in PubChem BioAssay (NCATS).
For part of these data: Entries with a potency or affinity are not part of this list. Some compounds were tested as several samples or in several runs, with calls that do not always agree. Active and inactive are the calls of the source.

Columns and labels:
[1] = Ebola virus entry assay, green fluorescence channel
[2] = Ebola virus entry assay, ratio channel readout
[3] = Ebola virus entry assay, blue channel fluorescence
[4] = Ebola virus entry assay, ratio channel
[5] = Ebola virus entry assay, reporter ratio channel
[6] = Ebola virus entry assay, blue channel (ratio component)
[7] = Ebola virus entry reporter assay, green channel fluorescence
[8] = Ebola virus entry cell assay, ratio channel
[9] = Ebola virus entry assay, blue channel fluorescence; remark: listed apart in the source
[10] = Ebola virus entry assay, green channel fluorescence
[11] = AC50: Channel type: primary unless noted, outcome: Channel type: primary unless noted

Measured: AC50

CC(C)OC(=O)C(C)(C)Oc1ccc(C(=O)c2ccc(Cl)cc2)cc1
inactive: [1] | [2] | [3] | [4] | [5]; [11] | [6] | [7] | [8]

CN(Cc1cnc2nc(N)nc(N)c2n1)c1ccc(C(=O)N[C@@H](CCC(=O)O)C(=O)O)cc1
inactive: [1] | [2] | [3] | [4] | [9] | [5]; [11] | [8]

C[C@H]1c2cccc(O)c2C(O)=C2C(=O)[C@]3(O)C(O)=C(C(N)=O)C(=O)[C@@H](N(C)C)[C@@H]3[C@@H](O)[C@@H]21
inactive: [1] | [2] | [9] | [8]
active: [3] 25.1 µM | [4] 20 µM | [5]; [11] 20 µM

COC1=CC(=O)C[C@@H](C)[C@]12Oc1c(Cl)c(OC)cc(OC)c1C2=O
inactive: [1] | [2] | [3] | [4] | [9] | [5]; Channel type: confirmation | [5]; Channel type: primary | [7] | [8]

COc1cc2nc(N(C)CCCNC(=O)C3CCCO3)nc(N)c2cc1OC (centres undefined)
active: [3] 39.8 µM | [5]; [11] 35.5 µM
inactive: [1] | [2] | [4] | [9] | [7] | [8]

CCc1c2c(nc3ccc(OC(=O)N4CCC(N5CCCCC5)CC4)cc13)-c1cc3c(c(=O)n1C2)COC(=O)[C@]3(O)CC
active: [3] 20 µM | [4] 28.2 µM | [5]; [11] 28.2 µM
inactive: [1] | [2] | [9] | [8]

CCc1ccc(CCOc2ccc(CC3SC(=O)NC3=O)cc2)nc1 (centres undefined)
inactive: [1] | [2] | [3] | [4] | [9] | [5]; [11] | [7] | [8]

NC[C@H](O)c1ccc(O)c(O)c1
inactive: [1] | [2] | [9] | [8]
active: [3] 12.6 µM | [4] 7.94 µM | [5]; [11] 7.94 µM

COC(=O)Nc1nc2ccc(C(=O)c3ccccc3)cc2[nH]1
inactive: [1] | [2] | [6]
active: [3] 1.41 µM | [4] 1.26 µM | [5]; [11] 1.26 µM | [8] 5.62 µM

COc1ccc(C(CN(C)C)C2(O)CCCCC2)cc1 (centres undefined)
active: [3] 35.5 µM | [5]; [11] 39.8 µM
inactive: [1] | [2] | [4] | [9] | [7] | [8]

O=C(c1ccc(OCCN2CCCCC2)cc1)c1c(-c2ccc(O)cc2)sc2cc(O)ccc12
inactive: [1] | [4] | [10]
active: [2] 5.02 µM | [3] 0.708 µM | [8] 5.01 µM

C[C@]12C/C(=C/O)C(=O)C[C@@H]1CC[C@@H]1[C@@H]2CC[C@@]2(C)[C@H]1CC[C@]2(C)O
inactive: [1] | [2] | [3] | [9] | [6] | [7] | [8]
active: [4] 14.1 µM | [5]; [11] 14.1 µM

CCN(CCO)CCCC(C)Nc1ccnc2cc(Cl)ccc12 (centres undefined)
active: [3] 1.12 µM | [4] 1.41 µM | [5]; [11] 1.41 µM | [8] 1.26 µM
inactive: [1] | [2] | [10]

CN1CCC[C@@H]1Cc1c[nH]c2ccc(CCS(=O)(=O)c3ccccc3)cc12
inactive: [1] | [2] | [10] | [8]
active: [3] 25.1 µM | [4] 25.1 µM | [5]; [11] 25.1 µM

COCCCOc1cc(C[C@@H](C[C@H](N)[C@@H](O)C[C@H](C(=O)NCC(C)(C)C(N)=O)C(C)C)C(C)C)ccc1OC
inactive: [1] | [2] | [3] | [4] | [5]; [11] | [6] | [7] | [8]

CC/C(=C(\c1ccccc1)c1ccc(OCCN(C)C)cc1)c1ccccc1
active: [2] 1.26 µM | [3] 1.41 µM | [4] 1.12 µM | [5]; [11] 1.12 µM | [8] 1.26 µM
inactive: [1] | [5]; [11] inactive [Channel type: confirmation]

CC[C@@]1(O)C(=O)OCc2c1cc1n(c2=O)Cc2cc3c(CN(C)C)c(O)ccc3nc2-1
active: [1] 7.94 µM | [4] 7.94 µM | [5]; [11] 7.94 µM | [8] 5.62 µM
inactive: [2] | [3] | [9] | [6]

CCOC(=O)Nc1ccc2c(c1)N(C(=O)CCN1CCOCC1)c1ccccc1S2
inactive: [1] | [2] | [3] | [4] | [9] | [6] | [8]
active: [5]; [11] 39.8 µM

CN(C)c1ccc(O)c2c1C[C@H]1C[C@H]3[C@H](N(C)C)C(=O)C(C(N)=O)=C(O)[C@@]3(O)C(=O)C1=C2O
inactive: [1] | [2] | [3] | [4] | [9] | [5]; [11] | [6] | [8]

C[C@@H](O)[C@H]1C(=O)N2C(C(=O)O)=C(S[C@@H]3CN[C@H](CNS(N)(=O)=O)C3)[C@H](C)[C@H]12
active: [5]; [11] 25.1 µM
inactive: [1] | [2] | [3] | [4] | [6] | [7] | [8]

CC(C)c1nc(CN(C)C(=O)N[C@H](C(=O)N[C@@H](Cc2ccccc2)C[C@H](O)[C@H](Cc2ccccc2)NC(=O)OCc2cncs2)C(C)C)cs1
inactive: [1] | [2] | [3] | [9] | [6] | [7] | [8]
active: [4] 22.4 µM | [5]; [11] 22.4 µM

CCC(COC(=O)c1cc(OC)c(OC)c(OC)c1)(c1ccccc1)N(C)C (centres undefined)
active: [4] 17.8 µM | [5]; [11] 17.8 µM
inactive: [1] | [2] | [3] | [6] | [7] | [8]

CN(C)[C@@H]1C(=O)C(C(N)=O)=C(O)[C@@]2(O)C(=O)C3=C(O)c4c(O)ccc(Cl)c4[C@@H](O)[C@H]3C[C@@H]12
active: [4] 28.2 µM | [5]; [11] 28.2 µM
inactive: [1] | [2] | [3] | [9] | [6] | [8]

O=C(CCCN1CCC(O)(c2ccc(Cl)cc2)CC1)c1ccc(F)cc1
inactive: [1] | [2]
active: [3] 10 µM | [4] 10 µM | [5]; [11] 10 µM

CC(C)(C)NC(=O)[C@H]1CC[C@H]2[C@@H]3CC[C@H]4NC(=O)C=C[C@]4(C)[C@H]3CC[C@]12C
inactive: [1] | [2] | [3] | [4] | [9] | [5]; [11] | [6] | [8]

Cc1nc2n(c(=O)c1CCN1CCC(c3noc4cc(F)ccc34)CC1)CCCC2
inactive: [1] | [2] | [3] | [4] | [9] | [5]; [11] | [6] | [8]

Clc1ccc(C(c2ccccc2Cl)C(Cl)Cl)cc1 (centres undefined)
inactive: [1] | [2] | [10] | [8]
active: [3] 31.6 µM | [4] 22.4 µM | [5]; [11] 22.4 µM

N=C(N)c1ccc(OCCCCCOc2ccc(C(=N)N)cc2)cc1
inactive: [1] | [2] | [3] | [4] | [9] | [5]; [11] | [6] | [8]

Cc1cc2c(s1)Nc1ccccc1N=C2N1CCN(C)CC1
inactive: [1] | [2] | [3] | [4] | [9] | [6] | [8]
active: [5]; [11] 39.8 µM

Cc1ccc(-n2[nH]c(C)c(N=Nc3cccc(-c4cccc(C(=O)O)c4)c3O)c2=O)cc1C
inactive: [1] | [2] | [3] | [4] | [9] | [5]; [11] | [6] | [7] | [8]

OCCOCCN1CCN(C(c2ccccc2)c2ccc(Cl)cc2)CC1 (centres undefined)
active: [3] 25.1 µM | [4] 31.6 µM | [5]; [11] 31.6 µM
inactive: [1] | [2] | [9] | [7] | [8]

CC(=O)Oc1cc2c(s1)CCN(C(C(=O)C1CC1)c1ccccc1F)C2 (centres undefined)
inactive: [1] | [2] | [3] | [4] | [9] | [5]; [11] | [6] | [8]

CC(C)C[C@H](NC(=O)[C@H](Cc1ccccc1)NC(=O)c1cnccn1)B(O)O
active: [3] 0.0794 µM | [4] 1.26 µM | [5]; [11] 1.26 µM
inactive: [1] | [2] | [9] | [7] | [8]

COC(=O)CCc1ccc(OCC(O)CNC(C)C)cc1 (centres undefined)
active: [3] 22.4 µM | [5]; [11] 31.6 µM
inactive: [1] | [2] | [4] | [9] | [6] | [8]

CC(=O)O[C@@]12CO[C@@H]1C[C@H](O)[C@@]1(C)C(=O)[C@H](O)C3=C(C)[C@@H](OC(=O)[C@H](O)[C@@H](NC(=O)OC(C)(C)C)c4ccccc4)C[C@@](O)([C@@H](OC(=O)c4ccccc4)[C@H]21)C3(C)C
inactive: [1] | [2] | [3] | [9] | [6] | [7] | [8]
active: [4] 20 µM | [5]; [11] 20 µM

CO[C@H]1C=CO[C@@]2(C)Oc3c(C)c(O)c4c(O)c(c(/C=N/N5CCN(C)CC5)c(O)c4c3C2=O)NC(=O)/C(C)=C\C=C[C@H](C)[C@H](O)[C@@H](C)[C@@H](O)[C@@H](C)[C@H](OC(C)=O)[C@@H]1C
inactive: [1] | [2] | [3] | [4] | [9] | [5]; [11] | [6] | [7] | [8]

CC#C[C@]1(O)CC[C@H]2[C@@H]3CCC4=CC(=O)CCC4=C3[C@@H](c3ccc(N(C)C)cc3)C[C@@]21C
inactive: [1] | [2] | [3] | [4] | [9] | [5]; [11] | [8]

Cc1ccc(NC(=O)c2ccc(CN3CCN(C)CC3)cc2)cc1Nc1nccc(-c2cccnc2)n1
inactive: [1] | [2] | [7]
active: [3] 22.4 µM | [4] 12.6 µM | [5]; [11] 12.6 µM | [8] 28.2 µM
